According to the supplement of paper PMC10338343:
± gives the standard deviation.

Tests used:
[1] = tested on: MILI (PIWIL2) piRISC loaded with L1MC piRNA (26 nt); test: pre-steady-state target cleavage rate (min^-1); guide: L1MC piRNA 5'p-UAACUAAAUACUAUGCAAGCUGUAGG; higher = faster piRNA-guided slicing of the target;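 also: 1 nM active piRISC with 0.1 nM target library at 33 °C single turnover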
Outline: (§1)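 The pre-steady-state cleavage rate was derived from a burst-and-steady-state fit of Cleave-'n-Seq data. For these assays, 1 nM active affinity-purified piRISC loaded with a single synthetic guide was mixed with […] a transcribed, DNA-blocked target RNA library in HEPES–potassium acetate buffer at 33 °C, with or without 500 nM GTSF1 partner protein, for 0–8 or 0–960 min. Sequencing counts of uncleaved targets were normalised to depth and to weakly complementary targets, and k3 was capped at 0.0001 min^-1 after three trials were pooled.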

[2] = tested on: EfPiwi piRISC loaded with L1MC piRNA (26 nt); test: pre-steady-state target cleavage rate (min^-1); auxiliary factor: 500 nM Ephydatia muelleri Gtsf1; guide: L1MC piRNA 5'p-UAACUAAAUACUAUGCAAGCUGUAGG; MIWI and MILI are mouse PIWI proteins and EfPiwi is from a freshwater sponge; tags in brackets are library labels; higher = faster piRNA-guided slicing of the target
Outline: as §1

[3] = auxiliary factor: 500 nM mouse GTSF1
[4] = auxiliary factor: none (no GTSF1)

Row | Sequence | pre-steady-state target cleavage rate [1, 3] | pre-steady-state target cleavage rate [1, 4] | pre-steady-state target cleavage rate [2]
1 | UCCUGGAUGAGCAUGCAUAGUAUUUAGUAA | 0.21 ± 0.024 | 0.00494 ± 0.0024 | 0.00596 ± 0.0037
2 | UCCUGGUACAGCUUAGCAUAGUAUUUAGUUA | 0.296 ± 0.018 | 0.0164 ± 0.0045 | 0.0188 ± 0.0058
3 | UCCUGGAUCACCUUGGAUAGUAUUUAGUUA | 0.173 ± 0.02 | 0.00563 ± 0.0021 | 0.00371 ± 0.0037
4 | UCCUCCUACAGACUUGCAUAGUAUUUAGUUA | 0.253 ± 0.02 | 0.00669 ± 0.0021 | 0.017 ± 0.006
5 | UCCUGCUACACCUUGCAUAGUAUUUAGUUA | 0.214 ± 0.018 | 0.0087 ± 0.0022 | 0.0124 ± 0.0048
6 | UCCUGGAUGACGCUUGCAUAGUAUUUAGUUA | 0.211 ± 0.022 | 0.00493 ± 0.0037 | 0.0537 ± 0.014
7 | UCCUGGAUGUGUCUUGCAUAGUAUUUAGUUA | 0.072 ± 0.013 | 0.014 ± 0.004 | 0.113 ± 0.038
8 | UCCUGGAUCAGGCUUGCAUAGUAUUUAGUUA | 0.213 ± 0.017 | 0.0107 ± 0.0028 | 0.0132 ± 0.0034
9 | UCCUGGAUAAGCUUGCAUAGUAUUUAGUUA | 0.276 ± 0.017 | 0.0122 ± 0.0029 | 0.0102 ± 0.004
10 | UCCUGGAACAGCUUGCAUAGUAUUAUAGUUA | 0.149 ± 0.024 | 0.00335 ± 0.0027 | 0.0399 ± 0.015
11 | UCCUGGAUCAGCUUGCCUAGUAUUUAGUUA | 0.234 ± 0.015 | 0.00686 ± 0.0022 | 0.0512 ± 0.011
12 | UCCUCCUACAGCUUGCAUGUAUUUAGUUA | 0.0804 ± 0.012 | 0.00283 ± 0.0027 | 0.00924 ± 0.0046
13 | UCCUGGAUGUCCUUGUAUAGUAUUUAGUUA | 0.119 ± 0.018 | 0.0121 ± 0.0026 | 0.00424 ± 0.0024
14 | UCCUCCUACAGCUUGCAUAGUAUUUUGUUA | 0.177 ± 0.023 | 0.0036 ± 0.0022 | 0.00791 ± 0.0033
15 | UCCUGCUACAGCUUGCAUAGUAUAUAGUUA | 0.227 ± 0.029 | 0.00382 ± 0.0029 | 0.00448 ± 0.0019
16 | UCCUGGAUGUGGUUGCAUAGUAUAUAGUUA | 0.158 ± 0.023 | 0.00921 ± 0.0037 | 0.00747 ± 0.0056
17 | UCCUGGAUGUGGUUGCAUAGUAUUUAGUUA | 0.163 ± 0.022 | 0.0112 ± 0.0031 | 0.00426 ± 0.0039
18 | UCCUCCUACAGCUUGCAUAGUAUUUAAUUA | 0.11 ± 0.019 | 0.00326 ± 0.0027 | 0.00331 ± 0.003
19 | UCCUGGAACAGCUUGCUUAGUAUUUAGUUA | 0.264 ± 0.01 | 0.00723 ± 0.0021 | 0.0181 ± 0.005
20 | UCCUGCUACAGCUUUCAUAGUAUUUAGUUA | 0.188 ± 0.021 | 0.00503 ± 0.0022 | 0.00701 ± 0.0022
21 | UCCUGGUUCACCUUGCAUAGUAUUUAGUUA | 0.128 ± 0.022 | 0.00513 ± 0.0027 | 0.0052 ± 0.0033
22 | UCCUGGAUGUGCUUGCAUAGUAUUUAGUCA | 0.117 ± 0.018 | 0.00487 ± 0.0035 | 0.00263 ± 0.0019
23 | UCCUGGAUCAGAUUGCAUAGUAUUUAGUUA | 0.205 ± 0.013 | 0.00667 ± 0.002 | 0.0613 ± 0.011
24 | UCCUGGUUCAGCUUGCAUAGUUUUUAGUUA | 0.0483 ± 0.013 | 0.0081 ± 0.0027 | 0.00498 ± 0.0023
25 | UCCUGGAACAGCUUGCUUACUAUUUAGUUA | 0.0834 ± 0.011 | 0.0029 ± 0.0024 | 0.00758 ± 0.0029
26 | UCCUGGUAGAGCUUGGAUAGUAUUUAGUUA | 0.15 ± 0.0091 | 0.00624 ± 0.0029 | 0.004 ± 0.0023

Row | Sequence | pre-steady-state target cleavage rate [1, 3] | pre-steady-state target cleavage rate [1, 4] | pre-steady-state target cleavage rate [2]
27 | UCCUGGAACAGCUUGCAAGUAUUUAGUUA | 0.141 ± 0.013 | 0.00614 ± 0.0021 | 0.00284 ± 0.0019
28 | UCCUCCUACAGCUUGCAUUGUAUUUUGUUA | 0.0994 ± 0.015 | 0.00327 ± 0.0022 | 0.00442 ± 0.0027
29 | UCCUGGAUGUGGCUUGCAUAGUAUUUAGUUA | 0.163 ± 0.017 | 0.0089 ± 0.0042 | 0.0125 ± 0.0049
30 | UCCUCCUACAGCUUGCAUAGUAUUUAGUUG [g2:g26:cont:t1G] | 0.158 ± 0.016 | 0.0087 ± 0.0025 | 0.00723 ± 0.0029
31 | UCCUGGUACAGCUUGCAUUGUAUUUAGUUA | 0.171 ± 0.017 | 0.0101 ± 0.0041 | 0.00513 ± 0.002
32 | UCCUGCUACUGCUUGCAAAGUAUUUAGUUA | 0.0928 ± 0.013 | 0.00523 ± 0.0021 | 0.00588 ± 0.0023
33 | UCCUGGAACAGCUUGCAUAGUAUUUUAGUUA | 0.241 ± 0.02 | 0.0048 ± 0.0033 | 0.0192 ± 0.0054
34 | UCCUGGUUCAGCUUGCAUAGUAUUUAGUUA | 0.23 ± 0.022 | 0.0108 ± 0.0032 | 0.0765 ± 0.018
35 | UCCUGCUACAGCUUCGAUAGUAUUUAGUAA | 0.199 ± 0.03 | 0.00274 ± 0.0022 | 0.00315 ± 0.0026
36 | UCCUGGAUGAGCUAGCAUUGUAUUUAGUUA | 0.0518 ± 0.0092 | 0.00446 ± 0.0025 | 0.00519 ± 0.0032
37 | UCCUCCUACAGCUUGCAUAGUAUAAUGUUA | 0.158 ± 0.026 | 0.00294 ± 0.0027 | 0.00388 ± 0.0022
38 | UCCUCCUACGCUUGCAUAGUAUUUAGUUA | 0.301 ± 0.013 | 0.0071 ± 0.0018 | 0.0821 ± 0.021
39 | UCCUGGAUGAGCUUGCAUAGUAUUUAGUUU [g2:g21:cont:t1U] | 0.226 ± 0.011 | 0.0146 ± 0.0035 | 0.0356 ± 0.0098
40 | UCCUGGAACAGCUUGCACAGUAUUUAGUUA | 0.169 ± 0.014 | 0.0128 ± 0.003 | 0.0589 ± 0.015
41 | UCCUGGAUGAGCUUGCAUAGUAUCUAGUUA | 0.131 ± 0.019 | 0.00451 ± 0.0026 | 0.00844 ± 0.003
42 | UCCUGGAACAGCUUGCUUAGUAUUUUGUUA | 0.167 ± 0.025 | 0.00339 ± 0.0024 | 0.00494 ± 0.0028
43 | UCCUGCUACAGCUUGAUAGUAUUUAGUUA | 0.133 ± 0.017 | 0.00396 ± 0.0021 | 0.00658 ± 0.0031
44 | UCCUGGAUCAGCUUGCAUAGUAUGUAGUUA | 0.202 ± 0.018 | 0.00457 ± 0.0024 | 0.0171 ± 0.0042
45 | UCCUGCUAACAGCUUGCAUAGUAUUUAGUUA | 0.307 ± 0.033 | 0.00599 ± 0.0032 | 0.0114 ± 0.0038
46 | UCCUGGAUGACCUUGCAUAGUAUUUAGUUA | 0.177 ± 0.023 | 0.0057 ± 0.0024 | 0.0113 ± 0.0049
47 | UCCUGGAUGUGCUUGCAUAGUAUCUAGUUA | 0.135 ± 0.031 | 0.00366 ± 0.0031 | 0.00344 ± 0.0024
48 | UCCUGGAUGUGCUUGCAUAGUAUAUUAGUUA | 0.111 ± 0.016 | 0.00381 ± 0.0027 | 0.0043 ± 0.0034
49 | UCCUGGAACACCUUGCAUAGUAAUUAGUUA | 0.191 ± 0.031 | 0.00362 ± 0.0024 | 0.00283 ± 0.0022
50 | UCCUGCUAGAGCUUGCAUAGUAAUUAGUUA | 0.19 ± 0.02 | 0.00448 ± 0.0023 | 0.00471 ± 0.0019
51 | UCCUCCUACAGGAUGCAUAGUAUUUAGUAA | 0.23 ± 0.017 | 0.00422 ± 0.0022 | 0.0119 ± 0.0048
